Pf Dd2 growth: qHTS Primary assay for Inhibitors of Plasmodium falciparum Dd2 growth in vitro | P. falciparum Dd2 growth, SYBR Green, 72 h | Potency, µM (top dose mostly 28.9 µM), hits mostly inhibitors | actives 4.3% (n = 120,000) | AID 1347417, 2020; active means well fitted inhibition curve with a large enough effect; further: nearly all actives have a fitted effect of over 65% in size
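Readout: SYBR Green fluorescence, 485 nm excitation, 535 nm emission, after ~16 h lysis at 37C. Before that, Dd2-infected red cells (2.5% hematocrit) grew 72 h with compound, 29 uM top final concentration.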
Each line names hits and unclear results; the compound was inactive in the other large screens. Shown is part of a subset that was picked to be rich in hits.

O=C1CCN(S(=O)(=O)c2ccccc2)CCCN(C(=O)CN2CCCCCC2)CCN1	none
O=C1CC(c2ccccc2)N(Cc2ccncc2)CCCN(S(=O)(=O)c2cccc(F)c2)CCN1 (stereo not drawn)	Pf Dd2 growth 0.5µM
COc1ccc(-c2noc(-c3ccc(N4CCN(c5ccccc5)CC4)c([N+](=O)[O-])c3)n2)cc1	none
COc1ccc(C(=O)Nc2ccc(-c3nnc4n3CCCCC4)cc2)cc1OC	none
COc1ccc(Cn2ccc3nc(C)c(C(=O)NCc4cccc(OC)c4)cc3c2=O)cc1	none
Cc1ccc(S(=O)(=O)c2cn(Cc3ccc(F)cc3)c3cc(F)c(F)cc3c2=O)cc1	none
O=C(c1ccccc1)N1C[C@@H](F)[C@@H](OCc2nc3ccc(C(F)(F)F)cc3[nH]2)C1	none
Cc1c(Cl)cccc1NC(=O)Cn1ccn2nc3c(c2c1=O)CCCCC3	none
CCn1cc(S(=O)(=O)N2CCCCC2c2nc(CCOc3ccc(F)cc3)no2)cn1 (stereo not drawn)	none
COCCOc1ccc(-c2noc([C@@H]3CCCN3Cc3c[nH]c4ccccc34)n2)cn1	none
C=CCc1ccccc1OCC(O)CN1CCN(c2ccccc2)CC1 (stereo not drawn)	none
CCOC(=O)c1cc(-c2ccccc2)n(CCC(=O)NCc2ccccc2Cl)c1C	none
CC1CCCN(c2ncnc3c2CN(c2ccc(Cl)cc2)C(=O)CN3C)C1 (stereo not drawn)	Pf Dd2 growth 10µM
COc1cc(F)ccc1-c1cc2c(nc1-c1ccccc1)nc(C(=O)NCCN(C)C)n2C	Pf Dd2 growth 2.5µM
O=C(Nc1ccc(Cl)cc1)c1nc2c(o1)CCN(Cc1ccccc1)CC2	none
O=C1CCC2(CCNCC2)CCN1	none
Cn1nccc1C(=O)N1CCC(Nc2cccnc2)C1 (stereo not drawn)	none
CC(C)=CCC1(CO)CCCN(Cc2[nH]c3ccc(F)cc3c2C)C1 (stereo not drawn)	Pf Dd2 growth 2.2µM
CCC(=O)NCC(c1ccc2c(c1)OCO2)N1CCN(c2ccccc2)CC1 (stereo not drawn)	none
O=C(c1ccc(Cl)nc1)N1CCc2nc(C3CC3)nc(-c3ccc(Cl)cc3)c2C1	none
COc1ccc(CNC(=O)[C@@]23CCCC[C@H]2N(CCC(C)C)C(=O)CC3)cc1OC	none
O=C(c1ccccc1Cl)N1CCN(c2cc(-c3ccccc3)[nH]n2)CC1	none
CCCCS(=O)(=O)N1CCN(C2CCN(CCOC)C2=O)CC1 (stereo not drawn)	none
O=C(O)C[C@@H]1CCN(C(=O)C2CC2)C[C@@H]1CCN1CCN(c2ccc(F)cc2)CC1	none
COc1ccc(CNC2CN(C(=O)OC(C)(C)C)C2)cc1	none
CN1C[C@@H](NC(=O)c2ccc(F)cc2)C[C@H]1c1nc(-c2ccccc2)no1	Pf Dd2 growth 11µM
Cc1cccc(Cn2c(CNC(=O)c3ccccc3)nc3ccccc32)c1	none
CN(Cc1cnccn1)C(=O)c1cc(CN2CCC(Cc3ccccc3)CC2)on1	none
O=C(C1CC=CC1)N1CC(F)(F)C[C@H]1c1nc(-c2ncccn2)no1	none
CC1=C[C@@H](CN2CCC(C(N)=O)CC2)[C@H](C(C)C)C[C@H]1Cc1nnc(-c2ccncc2)o1	none
COc1ccc(-c2nnc3ccc(Nc4cccc(OC)c4)nn23)nc1	Pf Dd2 growth 10µM
Cc1ccc(-c2nc3c(cnn3-c3ccccc3)c(=O)n2-c2ccc(Cl)cc2)cc1	none
N#Cc1ccc(C(=O)N2Cc3[nH]cnc3C[C@H]2c2nc(-c3ccc4c(c3)OCO4)no2)cc1	Pf Dd2 growth 10µM
CCC(=O)N(C1CCOCC1)C1CCN(S(=O)(=O)c2ccccc2)CC1	none
COc1cccc(-c2noc(CC3CCN(C(=O)c4ccccc4C)CC3)n2)c1	none
Fc1ccc2cnc(N3CCC(N[C@H]4C[C@@H]5OCC[C@H]45)CC3)nc2c1	Pf Dd2 growth 8.91µM
CCC(C)c1ccc(OCC(=O)Nc2cccc(-c3nc4ncccc4o3)c2)cc1 (stereo not drawn)	Pf Dd2 growth 2.5µM
O=C(NC1CC1)c1ccc2nnc(-c3ccc(F)cc3)n2c1	none
COc1ccc(CNc2nc(SCc3ccccc3Cl)nc3ccccc23)cc1	none
Cc1ccc(-c2ccc3nnc(CNC(=O)C4CCCCC4)n3n2)cc1	none
CCOC(=O)c1c(Nc2ccc(F)cc2)nnc(-c2ccccc2)c1-c1ccccc1	none
CC(C)CN1C(=O)c2cccn2CC1C(=O)N1CCN(Cc2ccc3c(c2)OCO3)CC1 (stereo not drawn)	none
Cc1noc(C)c1CN1CCNc2cc(-c3ccccc3)ncc2C1	none
CCn1c(SCC(=O)c2ccc([N+](=O)[O-])cc2)nnc1-c1ccc(Cl)cc1	none
COc1cc(CNC2CCCCC2)ccc1OCC(O)CN1CCSCC1 (stereo not drawn)	none
CC1=C[C@@H](CNCc2ccc(C#N)cc2)[C@H](C(C)C)C[C@H]1Cc1nnc(-c2cccnc2)o1	none
COc1ccc(CCNC(=O)c2ccc3c(c2)N(Cc2ccccc2F)C(=O)c2ccccc2S3(=O)=O)cc1OC	none
O=C(NC1CCCCC1)O[C@@H]1CO[C@H]2[C@@H]1OC[C@@H]2NC(=O)c1ccccc1	none
CS(=O)(=O)c1ccc(OCC2(CNC(=O)c3cnccn3)C[C@@H](O)[C@@H](O)C2)cc1 (stereo partly drawn)	none
O=C(c1ccc(=O)[nH]n1)N1C[C@H]2OC(=O)N(CCCN3CCOCC3)[C@H]2C1	none
COc1cccc(-c2noc(CC3CCN(C(=O)c4cc(OC)c(OC)c(OC)c4)CC3)n2)c1	none
CCn1cc(S(=O)(=O)c2ccc(C)cc2C)c(=O)c2cc(F)c(N3CCCC3)cc21	Pf Dd2 growth 11.2µM
Cc1c(C(=O)OCc2ccccc2)[nH]c2c1C(=O)CC(c1ccc(Cl)cc1)C2 (stereo not drawn)	none
CCOC(=O)C(C)N1CCOc2c(O)cc(-c3cccc(Cl)c3)cc2C1 (stereo not drawn)	Pf Dd2 growth 11.2µM
COCCN1C(=O)c2cccn2CC1CNC(=O)c1[nH]nc2c1COc1ccccc1-2 (stereo not drawn)	none
CC(=O)Nc1cccc(C(=O)Nc2cccc(-c3nnc4n3CCCC4)c2)c1	none
O=C(Cc1ccccc1)N1CCC(Oc2cnc3c(ccn3-c3cncnc3)c2)CC1	Pf Dd2 growth 13µM
O=C(NCc1ccccc1F)c1ccc2c(c1)CN(Cc1cncs1)CCO2	none
Cc1ccc(C)c(S(=O)(=O)c2cn(C)c3cc(F)c(F)cc3c2=O)c1	none
Cc1cc(C(=O)N2CC(F)(F)C[C@H]2c2nnc(C)o2)on1	none
Cc1ccccc1CN1CCc2nc(N3CCN(c4ncccn4)CC3)ncc2C1	Pf Dd2 growth 8.9µM
O=C1NC2(CCN(C(=O)C3CCCC3)CC2)COc2ccccc21	none
CC(=O)Nc1ccc(C2(C(=O)NCc3cc(F)cc(F)c3)CCCCC2)cc1	none
COc1ccc(CNc2nc3c(S(=O)(=O)c4ccccc4)nnn3c3ccc(Cl)cc23)cc1	none
COc1ccc(-c2ccc3nnc(CNC(=O)C(C)Oc4ccccc4)n3n2)cc1 (stereo not drawn)	none
Cc1ccc2nc(-c3ccc(C)s3)c(Nc3ccc4c(c3)OCCO4)n2c1	none
COC(=O)CNC(=O)c1nc(-c2cccc(C(F)(F)F)c2)c2cnccn12	none
Cc1ccc(C)c(C(=O)N2CCC3(CC2)NC(=O)N(c2ccccc2)N3)c1	none
Cc1cc(C)n2nc(CC(=O)NCc3cc(-c4ccco4)on3)nc2n1	none
CCOCCn1c(=O)[nH]c2cc(C(=O)N(C)Cc3cnn(C)c3)ccc21	none
